In all, about 290,000 compounds went through this assay and about 1,800 (0.62%) were called active. Rule as the data show it: active = inhibition above about 50%; inactive = the rest. Only a selection was taken, and actives are over-represented in it overall.
Test: inhibition of NOD2-driven NF-kB reporter – cell-based, luminescence, uHTS, HEK293 (AID 1566)
Conditions: HEK293 NOD2/NF-kB luciferase reporter, at 4 µM, hits give high values

Q: Which inhibition does the source give for `FC(F)(F)c1cccc(C2NCc3ccccc3-n3cccc32)c1` (centres undefined) here?
A: 9.8% (inactive)

Q: With `Clc1ccccc1NC1=NCCCS1` as the compound, how does the inhibition read?
A: -11.5% (inactive)

Q: For `CC(=O)Nc1cc(C(=O)N2CCC3(CC2)OCCO3)ccc1S(=O)(=O)c1ccc(Cl)cc1`, which inhibition is on record?
A: 6.8% (inactive)

Q: Which inhibition does the source give for `CC(Cc1ccsc1)NCc1cn[nH]c1-c1ccc(F)cc1F` (centres undefined) here?
A: 10.2% (inactive)

Q: For `CC(C)c1oc(=O)cc2c1[C@@H](O)[C@H]1OC(=O)[C@@]3(C)CC[C@@H](O)[C@@]2(C)C13` (some centres undefined), which inhibition is on record?
A: 20% (inactive)

Q: For `O=C(Cn1cc(C(=O)c2ccccc2F)c2ccccc21)NC1CC1`, which inhibition is on record?
A: 13.6% (inactive)

Q: For `CC(=O)Nc1cc(C(=O)N2CCC3(CC2)OCCO3)ccc1S(=O)(=O)c1ccc(C)cc1`, which inhibition is on record?
A: 52.9% (active)

Q: With `COc1ccc2[nH]c(C)c(CCNCc3cc(OC)c(OC)c(OC)c3)c2c1` as the compound, how does the inhibition read?
A: 6.9% (inactive)

Q: Which inhibition does the source give for `Cc1c(C(=O)N2CCC3(CC2)OCCO3)oc2ccc(S(=O)(=O)N3CCOCC3)cc12` here?
A: 9.5% (inactive)

Q: With `CCOc1ccc(N=Cc2c(O)n(Cc3ccccc3)c(=S)[nH]c2=O)cc1` as the compound, how does the inhibition read?
A: 8.4% (inactive)

Q: For `CCC(=O)Nc1cc(C(=O)N2CCC3(CC2)OCCO3)ccc1S(=O)(=O)c1ccc(C)cc1`, which inhibition is on record?
A: 0.8% (inactive)

Q: For `COc1ccc(-c2nc(CSCC(=O)N3CCC4(CC3)OCCO4)c(C)o2)cc1OC`, which inhibition is on record?
A: -11.2% (inactive)

Q: With `CN(C)C(=O)Oc1ccc2c(c1)O/C(=C\c1ccc(Cl)cc1)C2=O` as the compound, how does the inhibition read?
A: -16.2% (inactive)

Q: With `O=C(c1ccc(N2CCCCCC2)c([N+](=O)[O-])c1)N1CCC2(CC1)OCCO2` as the compound, how does the inhibition read?
A: 73.2% (active)

Q: Which inhibition does the source give for `Cc1[nH]c2ccc(OC(F)(F)F)cc2c1CCNCc1ccc(Cl)cc1` here?
A: 2.1% (inactive)

Q: For `CCOc1ccc(-c2cc(C)[n+](CCN3CCOCC3)c(-c3ccc(OCC)cc3)c2)cc1`, which inhibition is on record?
A: 21.6% (inactive)

Q: For `CCOc1ccc(N2C(=O)NC(=O)/C(=C/c3cnc(SC)nc3)C2=O)cc1`, which inhibition is on record?
A: 3% (inactive)

Q: Which inhibition does the source give for `C[C@H]1O[C@@H](O[C@H]2[C@@H](O)C[C@H](O[C@H]3[C@@H](O)C[C@H](O[C@H]4CC[C@@]5(C)[C@H](CC[C@@H]6[C@@H]5CC[C@]5(C)[C@@H](C7=CC(=O)OC7)CC[C@]65O)C4)O[C@@H]3C)O[C@@H]2C)C[C@H](O)[C@@H]1O` here?
A: 73.9% (active)

Q: With `O=C(Nc1ccc(OC(=O)N2CCCC2)cc1)N1CCOCC1` as the compound, how does the inhibition read?
A: 12.5% (inactive)

Q: With `CCNC(=O)[C@H]1O[C@@H](n2cnc3c(N)ncnc32)[C@H](O)[C@@H]1O` as the compound, how does the inhibition read?
A: -24.1% (inactive)

Q: Which inhibition does the source give for `CCOc1cccc(=NC2CCCCC2)c2c(C)n(C)c(C)c12` here?
A: 27% (inactive)

Q: With `Nc1cc2nc3ccccc3nc2cc1N` as the compound, how does the inhibition read?
A: -1.6% (inactive)

Q: Which inhibition does the source give for `CNc1ccc2nc3ccccc3[n+](C)c2c1` here?
A: 54.7% (active)

Q: Which inhibition does the source give for `O=C(Nc1cccc(OC(=O)N2CCCCC2)c1)N1CCOCC1` here?
A: -0.1% (inactive)

Q: With `COc1ccc(CNCCc2ccc(Cl)cc2Cl)cc1` as the compound, how does the inhibition read?
A: -27.6% (inactive)

Q: Which inhibition does the source give for `N=C1C(c2ccccc2)=C(O)CN1Cc1ccco1` here?
A: 8.2% (inactive)

Q: For `CC(C)c1oc(=O)cc2c1[C@@H](O)[C@H]1OC(=O)[C@@]3(C)C[C@@H](O)[C@@H](O)[C@@]2(C)C13` (some centres undefined), which inhibition is on record?
A: 64.6% (active)

Q: For `Cn1ncnc2c(=O)n(C)c(=O)nc1-2`, which inhibition is on record?
A: 45.4% (inactive)

Q: For `CC1(c2ccc(Cl)cc2Cl)OCC(Cn2cncn2)O1` (centres undefined), which inhibition is on record?
A: 60.3% (active)

Q: For `COC(=O)c1nc(-c2ccc3c(n2)C(=O)C(N)=C(OC)C3=O)c(N)c(-c2ccc(OC)c(OC)c2O)c1C`, which inhibition is on record?
A: 57.2% (active)

Q: With `CCCCNS(=O)(=O)c1ccc(OCC(=O)N2CCN(Cc3ccc4c(c3)OCO4)CC2)cc1` as the compound, how does the inhibition read?
A: 51.1% (active)

Q: For `CCCNS(=O)(=O)c1ccc(OCC(=O)N2CCN(Cc3ccc4c(c3)OCO4)CC2)cc1`, which inhibition is on record?
A: 20.9% (inactive)

Q: With `Cc1ccc(CN2CCN(CC(=O)N3CCC4(CC3)OCCO4)C2=O)cc1` as the compound, how does the inhibition read?
A: -1.6% (inactive)

Q: With `O=C(Cn1nc(Cc2cccnc2)c2ccccc2c1=O)N1CCC2(CC1)OCCO2` as the compound, how does the inhibition read?
A: 20.3% (inactive)

Q: For `COc1ccc(C(=O)N/N=C/C23CC[C@@H](O)CC2(O)CC[C@@H]2[C@@H]3CCC3(C)C(C4=CC(=O)OC4)CCC23O)cc1` (some centres undefined), which inhibition is on record?
A: 27.3% (inactive)

Q: Which inhibition does the source give for `CCCCn1c(O)c(C(C)=NCCN2CCOCC2)c(=O)[nH]c1=O` here?
A: 2.3% (inactive)

Q: For `COCCN1C(=O)NC(=O)/C(=C\c2ccc(Br)cc2)C1=O`, which inhibition is on record?
A: 0.7% (inactive)

Q: Which inhibition does the source give for `COc1cc(N2CCOCC2)ccc1/C=C1\C(=O)NC(=O)N(C2CCCCC2)C1=O` here?
A: 12% (inactive)

Q: With `C=CCn1c(O)c(C(C)=NC2CC2)c(=O)[nH]c1=O` as the compound, how does the inhibition read?
A: 4.6% (inactive)

Q: For `CCc1ccc(OCC(=O)N2CCN(Cc3ccc4c(c3)OCO4)CC2)cc1`, which inhibition is on record?
A: -4.3% (inactive)

Q: Which inhibition does the source give for `O=C(NCc1cccnc1)Nc1ccc([N+](=O)[O-])cc1` here?
A: -1.2% (inactive)

Q: With `CC(Cc1ccccc1)NC(=O)Cc1ccc([N+](=O)[O-])cc1` (centres undefined) as the compound, how does the inhibition read?
A: 4.1% (inactive)

Q: Which inhibition does the source give for `NC(=S)c1cn(C2OC(CO)C(O)C2O)c2ncnc(N)c12` (centres undefined) here?
A: 69.1% (active)

Q: For `C[C@H]1[C@H](OC(=O)CCC(=O)NCc2ccc(C(=O)O)cc2)O[C@@H]2O[C@@]3(C)CC[C@H]4[C@H](C)CC[C@@H]1C24OO3`, which inhibition is on record?
A: 26.4% (inactive)

Q: With `COc1ccc(CNCCc2c(C)[nH]c3ccc(OC(F)(F)F)cc23)c(OC)c1` as the compound, how does the inhibition read?
A: 57.8% (active)

Q: Which inhibition does the source give for `Cc1cccc(-n2c(O)c(C=NCCN3CCNCC3)c(=O)[nH]c2=S)c1` here?
A: -4.3% (inactive)

Q: With `COc1ccccc1/C=C1\C(=O)NC(=S)N(c2ccccc2)C1=O` as the compound, how does the inhibition read?
A: 11.6% (inactive)

Q: For `O=C(COc1ccc2ccc(=O)oc2c1)N1C[C@H]2C[C@@H](C1)c1cccc(=O)n1C2`, which inhibition is on record?
A: -2.7% (inactive)

Q: Which inhibition does the source give for `COC(=O)C(C)NC(=S)N1CC2C[C@@H](C1)Cn1c2cccc1=O` (some centres undefined) here?
A: 14.9% (inactive)

From PubChem BioAssay AID1566 (Sanford-Burnham Center for Chemical Genomics, 2009)
